Each molecule was assayed on tubulin (bovine brain) (assay: tubulin polymerization end-point dOD, fold change relative to DMSO vehicle; higher = more polymerization (stabilization)). Settings: 50 µM; 60 min; 37 °C.
Description: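 In-vitro tubulin polymerization assay (Cytoskeleton HTS kit) with 4 mg/ml bovine brain tubulin in G-PEM buffer and compound at 50 uM (0.5% DMSO). Turbidity was read at 340 nm every minute for 1 h at 37 C. The end-point change in OD (dOD) was converted to % fold change relative to the DMSO vehicle (0%), and runs were scaled using DMSO and Taxol controls. The paper calls >20% an effect, 20-40% weak and >40% strong; positive values mean stabilization, negative values destabilization. Scale: negative = destabilization.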

SMILES	tubulin polymerization end-point dOD [%]
Cc1ccc2cc(C#N)c(SCC(=O)c3ccc(F)cc3)nc2c1C	20
Cc1ccc2nc(-c3ccc(I)cc3)cn2c1	101
CC(=O)Nc1ccc(Nc2nc(-c3c(C)nc4ccccn34)cs2)cc1	30.8
O=C(Nc1ccc(Cl)cc1)N(Cc1cc2cc3c(cc2[nH]c1=O)OCCO3)CC1CCCO1 (stereo not given)	-20.7
Clc1ccc2sc(/C=C/c3cccnc3)nc2c1	47.1
COc1ccccc1NC(=O)CSc1nnc(-c2cccnc2)n1-c1ccccc1C	-57.2
O=C(Nc1ncc(Cc2ccc(F)cc2)s1)c1ccc2c(c1)OCO2	20.1
COc1cc(C(=O)Nc2ccc3c(c2)CCN3C(C)=O)cc2c1OCCO2	-17
O=C(Nc1ccc(N2CCc3sccc3C2)nc1)c1ccccc1Br	14.9
Cc1ccc(/C=N\NC(=O)COc2ccccc2Br)c(C)c1	-56.5
Cc1cc(NC(=O)CSc2nnc3c(C)cc4c(C)ccc(C)c4n23)no1	-40.7
Cc1cc2ccccc2n2c(=O)n(CC(C)NC(=O)c3cnn(C)c3C)nc12 (stereo not given)	-1.81
CCOc1ccc(C(=O)N(Cc2cccs2)Cc2cc3cc(C)ccc3[nH]c2=O)cc1	27.2
CCCC(NC(=O)c1cnc(SC)nc1)c1ccc2c(c1)OCCO2 (stereo not given)	2.16
Cc1ccc(-c2csc3ncn(CC4CCCCO4)c(=O)c23)cc1 (stereo not given)	-190
Cc1ccccc1/C=N/N=C1\NC(=O)C(Cc2ccccc2C)S1 (stereo not given)	-10.8
O=C(Nc1ncc(Cc2ccccc2)s1)c1sc2ccccc2c1Cl	-14.2
O=C(Nc1ccc2c(c1)OCCO2)C(=O)Nc1cccc2cccnc12	76
Oc1ccccc1-c1nc2ccc(Cl)cn2c1NCc1ccc2c(c1)OCO2	7.3
CCS(=O)(=O)N1CCc2cc(C3=NN=C(NCc4ccc5c(c4)OCO5)SC3)ccc21	227

SMILES	tubulin polymerization end-point dOD [%]
CN(C)c1ccc(/C=N/NC(=O)c2cccc(F)c2)cc1	27.6
Cc1cc2nc(/C=C/c3cccs3)sc2cc1C	43.1
CC(=O)c1c(C)[nH]c(C(=O)Nc2ccc(N3CCCC3=O)cc2)c1C	-9.36
Cc1cnc(C(=O)Nc2ncc(Cc3ccc(C)c(Cl)c3)s2)cn1	-19.2
COc1ccc2cc(CN(Cc3ccccc3Cl)C(=O)Nc3ccccc3OC)c(=O)[nH]c2c1	-4.53
Cc1cccc(N2CCN(C(=O)c3cc(Cl)ccc3Cl)CC2)c1	-45.7
O=C(Nc1ccc2c(c1)OCCO2)C(=O)Nc1cccc2ncccc12	-9.86
CCCn1c(NC(=O)C2CC(=O)N(c3ccc4c(c3)OCCO4)C2)nc2ccccc21 (stereo not given)	-4.32
COC(=O)Nc1nc2cc(C(=O)c3ccccc3)ccc2[nH]1 [Mebendazole]	6.22
COc1ccc(C2=NOC(=O)/C2=N/Nc2ccc(Cl)cc2)cc1	19
CC(=O)c1c(C)[nH]c(C(=O)Nc2ccc(N3CCCC3)cc2)c1C	27.6
Cc1cc2cc3c(cc2nc1SCC(=O)NC1CCCC1)OCCO3	10.3
O=C(Nc1ccc(N2CCCC2)cc1)C1COc2ccc(Cl)cc2C1 (stereo not given)	19.2
N#Cc1cc2cc3c(cc2nc1SCC(=O)Nc1ccccc1Cl)OCCO3	17.2
O=C1N/C(=N/N=C/c2ccccc2O)SC1Cc1cc(C(F)(F)F)ccc1Cl (stereo not given)	-23
COc1ccccc1-n1c(SCC(=O)Nc2nccs2)nnc1-c1cccnc1	5.05
COc1cc2c(cc1OC)C(c1cccs1)[NH+](CC(O)c1ccccc1)CC2 (stereo not given)	-40.4
Cc1ccc(C(=O)Nc2nc3ccc(Cl)cc3s2)cn1	-82.9
CC(=O)c1c(C)cc(C)c(CSc2nnc(-c3ccc(F)cc3)n2C)c1C	-75.9
COc1ccccc1N1CC[NH+](Cc2c(-c3ccccc3)nc3sccn23)CC1	-21.9

Reference: the supplement of paper PMC4380459
